Data reported in the supplement of paper PMC6555819.

tested on: PPARg DBDmut:RXRa IVT, anti-PPARg (DBD mutation: PPARg1 K132A/R137A, NR concentration 270 nM, RXRa partner concentration 90 nM); assay: PBM binding z-score (relative to random genomic background probes); higher = stronger binding; sequences stand for … in GC…GCGATTGACAGCGTAGAATGAAGG
How it was run: (§1)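 Antibodies against each partner of ligand-free nuclear receptor dimers (one per run) detected binding on custom Agilent 4×180K protein-binding microarrays after 1 h incubation. The double-stranded probes had 34-nt variable regions carrying direct-repeat seeds, single-nucleotide variants, half-site ablations and random human genomic background sequences. Binding z-scores, from regression-normalized fluorescence, use the random background probes as reference.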

Row | Sequence | PBM binding z-score
1 | ATCGAAAGGTAGACGAGGTGAGTATACACCGTTT | 0.703
2 | CAGCCTAGGTCAGGGCCGGTATAGGAGGAACGTT | -0.778
3 | CAAACTAGGTCAAGAGGTCGAAGTCCGCTTCCCG | 1.18
4 | TAGCCTAGGTCATTGGGGCAGTATAGTACGCATC | 0.832
5 | CGAACTAGGTCATTGACAGGACAGTGAATAGTAA | 2.23
6 | AGATGTAGGTTACATCCGGGTCATTCAGGCTATG | 0.707
7 | CAAACTAGGTCAAAGAGGTCAAAGTCCGTGCGTA | 2.17
8 | CATACAGGGTCAGCTAGGCCAGGGTAGGGACGGC | 0.368
9 | GCTTACGGGTCGAAGGTTATAGCATGAATAGAAT | 0.973
10 | CCTATTGGGCCACGAAAGGTCATTGATTCAGTGA | 0.172
11 | CCCACTGGGCCAAAGGTCATTGATTCCAATGCTC | 0.334
12 | CCGACTGGGGCAAAAGTTACCATACTCAGTACGA | -0.127
13 | ACTAGCAGGCCAAGTTTGGGTCACTCTAACAAAG | -0.869
14 | CGAACTAAGTCAGAACAGGACAGTGAAGGATGAT | 0.659
15 | ACAGACAGTTGATGAAGGTAACTCAGGCTATCAT | 0.732
16 | ATCTCTAGGTAACCAAGTTCAGTGGATGCCGAAC | 0.893
17 | CAAACTAGGTCACCGGAAGGTCAAGGTCCGCATG | 2.07
18 | CCTTACGGGTCACTGACAGTTTATAGCATTTGGA | 0.77
19 | AGGCAAAGTTCAGGACGAGGTAACGTAAAGCACG | 0.287
20 | CGTCCAAGGCCAGCAGGTCAGTGAAAGCGACGTG | -0.768

Row | Sequence | PBM binding z-score
21 | ATCTCTAGGTAAGACTCAGTGCAGTGAAGAACGC | 0.237
22 | CCGACTGGGGCATAAGGTTAACATAAGCCAGCCC | -0.239
23 | CCTAGCAGGCCAGGGTCACTCATGCATTTCGCTT | -1.04
24 | CAAACTAGGTCAAGAGGTCATAGTCCGCTTCCCG | 3.3
25 | ATCTCTAGGTAAGAGTCAGTTCAGTGAAGAACGC | 0.489
26 | GGAACGAGGGCGAGTTGATAGCAGAGTTTGATGG | -0.327
27 | CGTCAATGTTCAAGGTAACGTAACAGAAAGCAGC | 0.371
28 | CCTACTGGGCCAAGGGCATTGATCAGTCAAAGCA | -0.869
29 | ATATGTCGGTTATCGGGTCATTCAGTTTGCGCAT | 1.98
30 | GCTAGCAGGCCATTTGGGTCACTCAGTGACGGGC | -0.601
31 | CATTACGGGTCAAGGTTATAGCACGGGTGGTACG | 0.969
32 | TCTCGGAGGACACGAAAGGTCATAGCTCGACATC | 1.29
33 | CCGGACAGGTGAAAGGTAACTCAGTCTGGTACGC | -0.561
34 | CCAGACAGGTGAGAAGGTAACTTAGCCTCGATTA | 0.104
35 | TCGAGTAGGTTAGTCGGGGCATTCAACCAACATA | -0.398
36 | CCTTGCAGGCCAATCTGGGTCACTCAAGGCTTGA | 0.0467
37 | CTCGAAAGGTCGGTTGAGGTGAGTACACGGATAA | 0.39
38 | CCTGCTAGGTCGATGGTCAGCTAAAGCAGCTCGC | -1.63
39 | CCTCGGAGGACAGAAGGTCAGGGCTGTCCGCTTT | -1.5
40 | CCTACTGGGCCAAGGTCAATGATCAGTCAAAGCA | -0.437

tested on: PPARg DBDmut IVT, anti-PPARg (DBD mutation: PPARg1 K132A/R137A, NR concentration 270 nM); assay: as above
How it was run: as §1

Row | Sequence | PBM binding z-score
41 | ATCGAAAGGTAGACGAGGTGAGTATACACCGTTT | 0.518
42 | CAGCCTAGGTCAGGGCCGGTATAGGAGGAACGTT | -1.19
43 | CAAACTAGGTCAAGAGGTCGAAGTCCGCTTCCCG | 0.351
44 | TAGCCTAGGTCATTGGGGCAGTATAGTACGCATC | 0.251
45 | CGAACTAGGTCATTGACAGGACAGTGAATAGTAA | 1.53
46 | AGATGTAGGTTACATCCGGGTCATTCAGGCTATG | 1.29
47 | CAAACTAGGTCAAAGAGGTCAAAGTCCGTGCGTA | 1.31
48 | CATACAGGGTCAGCTAGGCCAGGGTAGGGACGGC | 0.335
49 | GCTTACGGGTCGAAGGTTATAGCATGAATAGAAT | 0.687
50 | CCTATTGGGCCACGAAAGGTCATTGATTCAGTGA | -0.271
51 | CCCACTGGGCCAAAGGTCATTGATTCCAATGCTC | -0.118
52 | CCGACTGGGGCAAAAGTTACCATACTCAGTACGA | -0.288
53 | ACTAGCAGGCCAAGTTTGGGTCACTCTAACAAAG | -1.06
54 | CGAACTAAGTCAGAACAGGACAGTGAAGGATGAT | 0.276
55 | ACAGACAGTTGATGAAGGTAACTCAGGCTATCAT | 0.538
56 | ATCTCTAGGTAACCAAGTTCAGTGGATGCCGAAC | 0.352
57 | CAAACTAGGTCACCGGAAGGTCAAGGTCCGCATG | 0.589
58 | CCTTACGGGTCACTGACAGTTTATAGCATTTGGA | 0.36
59 | AGGCAAAGTTCAGGACGAGGTAACGTAAAGCACG | -0.24
60 | CGTCCAAGGCCAGCAGGTCAGTGAAAGCGACGTG | -0.983

Row | Sequence | PBM binding z-score
61 | ATCTCTAGGTAAGACTCAGTGCAGTGAAGAACGC | 0.958
62 | CCGACTGGGGCATAAGGTTAACATAAGCCAGCCC | -1.26
63 | CCTAGCAGGCCAGGGTCACTCATGCATTTCGCTT | -1.56
64 | CAAACTAGGTCAAGAGGTCATAGTCCGCTTCCCG | 2.09
65 | ATCTCTAGGTAAGAGTCAGTTCAGTGAAGAACGC | 0.902
66 | GGAACGAGGGCGAGTTGATAGCAGAGTTTGATGG | 0.298
67 | CGTCAATGTTCAAGGTAACGTAACAGAAAGCAGC | 0.433
68 | CCTACTGGGCCAAGGGCATTGATCAGTCAAAGCA | -1.53
69 | ATATGTCGGTTATCGGGTCATTCAGTTTGCGCAT | 2.05
70 | GCTAGCAGGCCATTTGGGTCACTCAGTGACGGGC | -0.52
71 | CATTACGGGTCAAGGTTATAGCACGGGTGGTACG | 1.08
72 | TCTCGGAGGACACGAAAGGTCATAGCTCGACATC | 0.408
73 | CCGGACAGGTGAAAGGTAACTCAGTCTGGTACGC | -0.876
74 | CCAGACAGGTGAGAAGGTAACTTAGCCTCGATTA | -0.619
75 | TCGAGTAGGTTAGTCGGGGCATTCAACCAACATA | -0.896
76 | CCTTGCAGGCCAATCTGGGTCACTCAAGGCTTGA | -0.339
77 | CTCGAAAGGTCGGTTGAGGTGAGTACACGGATAA | -0.276
78 | CCTGCTAGGTCGATGGTCAGCTAAAGCAGCTCGC | -0.626
79 | CCTCGGAGGACAGAAGGTCAGGGCTGTCCGCTTT | -1.83
80 | CCTACTGGGCCAAGGTCAATGATCAGTCAAAGCA | -1.01
